In PubChem BioAssay:
Results filed as inconclusive are left out. Calls of active or inactive are those of the source.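 Rule for the calls, unless noted: active = normalized viability below 100% at a tested concentration; inactive = the rest.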

Legend:
[1] = growth inhibition of DIPG glioma cells, dose response, cell-based, SU-DIPG-XVII, MIPE5.0, CellTiter-Glo, qHTS (AID 1347060; cut-off not given, nearly all actives have AC50 up to about 26 µM;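 for AC50: cells exposed to compound for 48 hours before viability readout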); conditions: SU-DIPG-XVII viability, CellTiter-Glo ATP luminescence
[2] = viability loss in pontine glioma line – cell-based, SU-DIPG-XXV, MIPE5.0, CellTiter-Glo, qHTS, dose response (AID 1347065; cut-off not given, nearly all actives have AC50 up to about 26 µM;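 note: cells exposed to compound for 48 hours before ATP readout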); conditions: CellTiter-Glo ATP luminescence
[3] = JHH-DIPG-1 glioma cell viability, MIPE5.0 library, CellTiter-Glo luminescence, qHTS (AID 1347067; cut-off not given, nearly all actives have AC50 up to about 26 µM;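 note: cells exposed to compound for 48 hours before readout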); conditions: JHH-DIPG-1 glioma viability, CellTiter-Glo ATP luminescence
[4] = ovarian cancer cell viability with rucaparib, profiling panel, oncology-focused library, rucaparib conditional (AID 1508598); conditions: patient-derived ovarian cancer cells, CellTiter-Glo viability, 144 h, hits give low values
[5] = SU-DIPG-XXV glioma cell viability, MIPE5.0 library, qHTS (AID 1347068; cut-off not given, nearly all actives have IC50 up to about 30 µM;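 for IC50: cells exposed to compound for 48 hours before viability readout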)

CC(C)Oc1ccc(C(=O)N[C@H](CNC(=O)CN(C)C)Cc2ccc(-c3cn4cccc([C@H](C)O)c4n3)cc2)cc1Cl
inactive: outcome [3] | viability ([4]; at 0.000305 µM, OCI-C5x cells, with rucaparib 10 µM, 100% = cells with rucaparib alone) 116% | viability ([4]; at 0.000305 µM, OCI-C5x cells, without rucaparib) 118% | viability ([4]; at 0.000305 µM, OCI-P5x cells, with rucaparib 20 µM, 100% = cells with rucaparib alone) 118% | viability ([4]; at 0.000305 µM, OCI-P5x cells, without rucaparib) 103% | viability ([4]; at 0.00122 µM, OCI-C5x cells, with rucaparib 10 µM, 100% = cells with rucaparib alone) 112% | viability ([4]; at 0.00122 µM, OCI-C5x cells, without rucaparib) 123% | viability ([4]; at 0.00122 µM, OCI-P5x cells, with rucaparib 20 µM, 100% = cells with rucaparib alone) 107% | viability ([4]; at 0.00122 µM, OCI-P5x cells, without rucaparib) 107% | viability ([4]; at 0.00488 µM, OCI-C5x cells, with rucaparib 10 µM, 100% = cells with rucaparib alone) 117% | viability ([4]; at 0.00488 µM, OCI-C5x cells, without rucaparib) 115% | viability ([4]; at 0.00488 µM, OCI-P5x cells, with rucaparib 20 µM, 100% = cells with rucaparib alone) 107% | viability ([4]; at 0.00488 µM, OCI-P5x cells, without rucaparib) 101%
active: AC50 [1] 0.0525 µM | AC50 [2] 0.0295 µM | viability ([4]; at 0.0195 µM, OCI-C5x cells, with rucaparib 10 µM, 100% = cells with rucaparib alone) 69.6% | viability ([4]; at 0.0195 µM, OCI-C5x cells, without rucaparib) 73.7% | viability ([4]; at 0.0195 µM, OCI-P5x cells, with rucaparib 20 µM, 100% = cells with rucaparib alone) 76.4% | viability ([4]; at 0.0195 µM, OCI-P5x cells, without rucaparib) 38.4% | viability ([4]; at 0.0781 µM, OCI-C5x cells, with rucaparib 10 µM, 100% = cells with rucaparib alone) 57.4% | viability ([4]; at 0.0781 µM, OCI-C5x cells, without rucaparib) 72.4% | viability ([4]; at 0.0781 µM, OCI-P5x cells, with rucaparib 20 µM, 100% = cells with rucaparib alone) 66.4% | viability ([4]; at 0.0781 µM, OCI-P5x cells, without rucaparib) 30.8% | viability ([4]; at 0.313 µM, OCI-C5x cells, with rucaparib 10 µM, 100% = cells with rucaparib alone) 57.8% | viability ([4]; at 0.313 µM, OCI-C5x cells, without rucaparib) 65% | viability ([4]; at 0.313 µM, OCI-P5x cells, with rucaparib 20 µM, 100% = cells with rucaparib alone) 62.3% | viability ([4]; at 0.313 µM, OCI-P5x cells, without rucaparib) 28.3% | viability ([4]; at 1.25 µM, OCI-C5x cells, with rucaparib 10 µM, 100% = cells with rucaparib alone) 61.8% | viability ([4]; at 1.25 µM, OCI-C5x cells, without rucaparib) 72.8% | viability ([4]; at 1.25 µM, OCI-P5x cells, with rucaparib 20 µM, 100% = cells with rucaparib alone) 62.6% | viability ([4]; at 1.25 µM, OCI-P5x cells, without rucaparib) 26.8% | viability ([4]; at 5 µM, OCI-C5x cells, with rucaparib 10 µM, 100% = cells with rucaparib alone) 79.5% | viability ([4]; at 5 µM, OCI-C5x cells, without rucaparib) 89.6% | viability ([4]; at 5 µM, OCI-P5x cells, with rucaparib 20 µM, 100% = cells with rucaparib alone) 63.4% | viability ([4]; at 5 µM, OCI-P5x cells, without rucaparib) 25.3%

Cn1cc(-c2ccc(F)c(C(F)(F)F)c2)nc1C1CCN(c2ncnc3[nH]ncc23)CC1
inactive: outcome [1] | outcome [2] | outcome [5]

CCNCCS(=O)(=O)NC[C@@]1(c2ccccc2)SC(NC(=O)C(C)(C)C)=NN1C(=O)C(C)(C)C
active: AC50 [1] 0.00742 µM | AC50 [2] 0.00468 µM | IC50 [5] 0.00296 µM

COCCN1CCN(Cc2ccc(-c3n[nH]c4c3C(=O)c3c(NC(=O)NN5CCOCC5)cccc3-4)cc2)CC1
active: AC50 [1] 0.295 µM | AC50 [2] 0.235 µM | IC50 [5] 0.263 µM

C=CC(=O)N[C@H]1CN(c2nc(Nc3cn(C)nc3OC)c3ncn(C)c3n2)C[C@@H]1F
active: AC50 [1] 18.6 µM | AC50 [2] 20.9 µM | IC50 [5] 16.6 µM
